Screens: PubChem BioAssay, National Center for Advancing Translational Sciences (NCATS)
Only some compounds are listed: those with a hit (about 4.3% of all), similar ones and a draw of the others.
D3 ag: D3 dopamine receptor (human) agonism. P35462. D3R DiscoveRx beta-arrestin cells, luminescence, 90 min. max activation, %. 0.58% of 410,000 active; in the data active = max activation above about 30%; also: 0% is about no effect
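Agonist-mode cell screen: cells plated at 1500/well and incubated overnight at 37 °C, then exposed to library compounds for 90 min at 37 °C. Detection reagent was added for 30–60 min at room temperature, and luminescence was read.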
D3 antag: blocks the human D3 dopamine receptor; P35462; D3R cells, DiscoveRx beta-arrestin luminescence, antagonist mode; stronger effect = lower value; max response, negative = inhibition, %; 2.5% of 360,000 active; in the data active = max response below about -50%; inconclusive = no clear call, values can overlap the other calls; also: % is scaled to controls: 0 for no effect and ±100 for the full control effect
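Cells expressing the human receptor were seeded at 1500 cells/well, incubated overnight at 37 degrees C in 5% CO2, then exposed to library compounds with dopamine controls for 90 minutes at 37 degrees C before luminescent detection.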
GLP-1R agonist: activates the human GLP-1 receptor | P43220 | HEK293 GLP-1R CRE-luciferase, luminescence, 4-6 h; cells express a hypersensitive GLP-1R form | Potency, µM (highest dose often 45.6 µM), for the others: at the highest dose activation, hits mostly activators | 0.007% of 380,000 active | AID 624172; also: potency is read from the fitted curve at half-maximal effect; % of control where 0% means no effect
Target sequence (P43220 whole entry, looked up): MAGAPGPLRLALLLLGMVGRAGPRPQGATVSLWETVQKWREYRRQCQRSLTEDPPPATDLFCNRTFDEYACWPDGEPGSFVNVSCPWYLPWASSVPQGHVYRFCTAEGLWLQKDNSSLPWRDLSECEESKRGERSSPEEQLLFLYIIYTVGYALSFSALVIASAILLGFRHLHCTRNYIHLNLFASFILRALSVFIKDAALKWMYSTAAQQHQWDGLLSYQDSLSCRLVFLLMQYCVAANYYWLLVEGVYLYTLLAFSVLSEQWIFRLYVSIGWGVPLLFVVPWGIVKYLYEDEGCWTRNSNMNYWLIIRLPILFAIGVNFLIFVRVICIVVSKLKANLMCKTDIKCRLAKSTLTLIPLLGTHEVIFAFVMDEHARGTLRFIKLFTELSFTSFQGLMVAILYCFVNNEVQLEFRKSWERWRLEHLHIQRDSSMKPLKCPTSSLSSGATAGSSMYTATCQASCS
GLP-1R inv ag: inverse agonists of human GLP-1 receptor | HEK293 GLP-1R CRE-luciferase, luminescence, 24 h; GLP-1R form is constitutively active | 1.6% of 410,000 active | Potency, µM (titrated, usually from 38.3 µM), for inactives: at the highest dose activity change, negative = inhibition, most hits filed as inhibitors; also: potency is read from the fitted curve at half-maximal effect; % is scaled to controls: 0 for no effect and ±100 for the full control effect; nearly all actives have a fitted effect of over 55% in size
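Inverse agonism was detected as reduced cAMP-driven luciferase luminescence after 24 h compound treatment. The cells were HEK293 clones expressing constitutively active human GLP-1R with the reporter. Reporter-only and GPR119 cell lines served as counterscreen controls.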
* marks the source's active call; other numbers are inactive results; ? = inconclusive; / = not tested or not shown; [ ] = another dose, or the depositor's remark. Unless noted, calls follow the shape of the dose curve; as a rule, active = well fitted curve in the direction sought with a large enough effect; inconclusive = small, poorly fitted or top-dose-only effect, or another doubt; inactive = no such curve, though single readings can be large; an effect the other way counts as inactive or inconclusive.

SMILES	D3 ag	D3 antag	GLP-1R agonist	GLP-1R inv ag
COc1ccccc1/C=N\Nc1cn[nH]c(=O)c1Cl	0.8	-2.8	8.7%	112.9%
O=C(Nc1ccc(F)cc1Cl)n1ncc2cc(Cl)ccc21	-5.9	/	/	-11.0%
Cc1nc2c(c(C)c1CCC(=O)NCc1ccccc1)c(=O)n(C)c(=O)n2C	2.4	/	-0.7%	-14.8%
Cc1cccc(C)c1OCC(O)CN1CCN(c2ccccn2)CC1 (stereo not given)	59.2*	11.2	-10.4%	2.5%[0.307 µM]
Cc1ccc(C(=O)CC2(O)C(=O)N(Cc3ccccc3)c3ccc(Br)cc32)cc1 (stereo not given)	-4.2	/	/	-4.3%
CCC(Sc1nc2ccncc2[nH]1)C(=O)Nc1ccc(F)cc1 (stereo not given)	2.8	/	/	-16.1%
CC(=O)c1ccc(N2CCN(S(=O)(=O)c3ccc4c(c3)C(Cl)(Cl)C(=O)N4)CC2)cc1	/	/	-7.6%	/
CCOc1ccc(C(=O)C(CN2CCOCC2)c2ccccc2)cc1 (stereo not given)	-8.3	-6.6	-37.7%	?
CCCCN(C)CCC(=O)Nc1ccc2c(c1)CCC2	-15.0	-57.3*	9.1%	?
Cc1ccc(S(=O)(=O)NCC(=O)Nc2ccc(C(F)(F)F)cc2)cc1	35.1*	17.6	-18.4%	-6.5%
CC(C)Cc1ccc(C(C)C(=O)Nc2cccnc2)cc1 (stereo not given)	6.0	27.7	-6.5%	7.94µM*
COc1ccc(S(=O)(=O)N(CCc2ccccc2)CC(=O)Nc2cc(Cl)ccc2C)cc1	-23.4	/	/	7.2%
CN(C)C(=S)Nc1nc2ccccc2s1	-1.8	1.7	-2.1%	0.631µM*
COc1cc(C(C)=O)ccc1OCC(O)CN1CCN(c2cc(C)cc(C)c2)CC1 (stereo not given)	-10.5	-55.5*	6.6%	?
COc1ccc(CNC[C@H]2O[C@@H](n3ccc(=O)[nH]c3=O)[C@H](O)[C@@H]2O)cc1OC	-6.2	-58.7*	0.4%	18.3%
Cc1[nH]c(=O)[nH]c(=O)c1S(=O)(=O)N1CCN(c2ccccc2Cl)CC1	-6.7	/	/	2.2%
Cc1cc(C)cc(-n2c(C)nc3cc(C(=O)NCc4ccc(F)cc4)ccc32)c1	-0.7	/	/	?
O=C(NNC1=Nc2ccccc2SC1)c1cccc([N+](=O)[O-])c1	-12.0	-61.2*	3.8%	11.3%
O=C(NCCCN1CCN(c2cccc(Cl)c2)CC1)c1sc2ncccc2c1-n1cccc1	2.8	/	/	?
COc1ccc(Nc2nc(NCC3CCCO3)c3ccccc3n2)c(OC)c1 (stereo not given)	-1.2	-22.7	-3.5%	?
CC1(C(=O)N(Cc2ccccc2)Cc2ccccc2)CC1(Br)Br (stereo not given)	-11.6	-29.1	-6.6%	3.98µM*
CN1[C@@H](CC(=O)c2ccccc2)CCC[C@H]1C[C@H](O)c1ccccc1	-91.0	-74.8*	14.0%	-17.6%
CCCn1c(Nc2nc3ccccc3n2C)nc2ccccc21	-22.6	-101.9*	20.5%	0.0%
COc1cc(C2NC(=O)NC(C)=C2C(=O)OCC2CCCO2)cc(OC)c1OC (stereo not given)	-3.2	3.1	11.6%	3.7%
Cc1sc2nc(Cc3ccccc3)[nH]c(=O)c2c1-c1ccccc1	-18.3	-1.4	0.1%	6.8%
SMILES	D3 ag	D3 antag	GLP-1R agonist	GLP-1R inv ag
O=C(CSc1nc(-c2ccccc2)c(-c2ccccc2)o1)N1CCCCC1	0.6	19.0	-0.5%	11.2µM*
CCOc1ccc(NC(=O)N(Cc2cn(CC)c3ccccc23)C2CCCCCC2)cc1	-13.6	/	/	11.2µM*
Cc1ccc(S(=O)(=O)N(CC(=O)Nc2ccccc2C(=O)O)c2cccc(Cl)c2C)cc1	5.6	25.9	-9.6%	8.91µM*
O=C(CSc1ccc(Cl)cc1)Nc1ccc(N2CCN(c3ccccc3)CC2)c(F)c1	-15.1	36.0	-1.1%	-4.7%
CCN(Cc1nc(-c2ccccc2)no1)C(=O)COc1cccc(OC)c1	-2.6	-3.6	13.7%	1.78µM*
O=C(NCC(c1ccco1)N1CCCC1)c1ccc(Cl)cc1 (stereo not given)	-2.0	-66.7*	-8.8%	?
OCC1(CCOc2ccccc2)CCN(Cc2ccc3cccc(F)c3n2)CC1	-14.3	-86.9*	10.9%	?
CCN(c1ccccc1C)S(=O)(=O)c1nnc(NC(=O)c2ccccc2C)s1	-18.2	/	/	?
O=C(CSc1nnc(C2CC2)n1-c1ccccc1)NCCc1ccccc1	-3.0	-60.1*	-0.3%	?
O=C(CN1C2CCCC1CC(NC(=O)C1CCCCC1)C2)NCc1ccc(F)cc1 (stereo not given)	-1.8	1.6	10.5%	-19.7%
CCCC(=O)N1c2ncnn2C2(CCCCC2)[C@@H]2CCCC[C@@H]21	0.1	/	/	-2.2%
COc1cc(S(=O)(=O)N2CCCCCC2)c(OC)cc1Br	-2.5	8.5	2.5%	4.47µM*
CN(CC(=O)NCc1ccccc1Cl)S(=O)(=O)c1ccc2c(c1)c(=O)n(C)c(=O)n2C	-15.3	/	-0.3%	0.0%
CCC1(C)Cc2c(C#N)c(N)n(-c3ccccc3)c(=S)c2CO1 (stereo not given)	0.9	-5.5	12.2%	10.2%
Cc1ccccc1C(=O)Nc1ccccc1OCc1cc(=O)n2ccccc2n1	10.4	/	/	-18.7%
Cc1nc(Oc2ccccc2C)c2oc3ccccc3c2n1	5.7	/	/	?
Cc1ccc(S(=O)(=O)N2CCOCC2)cc1NC(=O)CN1CCC(Cc2ccccc2)CC1	-4.8	-6.8	10.1%	7.08µM*
O=S(=O)(CCN1CCN(C(c2ccccc2)c2ccccc2)CC1)C(F)(F)F	-0.3	-50.4*	-5.8%	0.0%
C/C=C(/C)C(=O)OC1CC(C)(C)C[C@H]2C3=CC[C@@H]4[C@@]5(C)CCC(O[C@@H]6O[C@@H](C(=O)O)[C@@H](O)C(O[C@@H]7OC[C@H](O)[C@@H](O)[C@@H]7O[C@@H]7OC(CO)C(O)[C@@H](O)[C@@H]7O)C6O[C@@H]6OC(CO)C(O)C(O)C6O)[C@@](C)(CO)[C@@H]5CC[C@]4(C)[C@]3(C)CC(O)[C@@]12CO (stereo not given in full)	22.5	-22.9	-7.2%	?
CCCn1c(NC(=O)c2ccccc2)nc2ccccc21	-8.7	?	6.0%	11.2µM*
CCOc1ccc(Cn2c(CNS(=O)(=O)c3ccc([N+](=O)[O-])cc3)nc3cccnc32)cc1	9.0	/	/	0.9%
Cc1ccc(NC(=S)N/N=C2/CCCCc3ccccc32)cc1	-11.9	-51.9*	13.3%	3.55µM*
